Source: PubChem BioAssay (NCI)
Several values for one entry are separate records, joined by “and”; a condition that tells them apart may be missing. Equal entries are not always repeated. About 83,000 compounds went through this panel and 20% of them were active in at least one assay; those are over-represented in the sample as a whole.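 Single-concentration screen, 48 h exposure, 96-well plates. Endpoint: percent growth. Below 10 = active.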 Activity calls are given as the source filed them.

Key:
Experiment in all cases: NCI-60 one-dose screen, 48 h (100 = growth as untreated, 0 = no growth, -100 = all killed)
Conditions in all cases: 10 µM unless noted
[1] = test system: HCT-15 colon
[2] = test system: HT29 colon
[3] = test system: SNB-75 CNS
[4] = test system: SNB-19 CNS
[5] = test system: U251 CNS
[6] = test system: PC-3 prostate
[7] = test system: SK-MEL-5 melanoma
[8] = test system: UACC-62 melanoma
[9] = test system: LOX IMVI melanoma
[10] = test system: SK-MEL-28 melanoma
[11] = test system: SK-MEL-2 melanoma
[12] = test system: EKVX NSCLC
[13] = test system: SN12C renal
[14] = test system: UO-31 renal
[15] = test system: TK-10 renal
[16] = test system: ACHN renal
[17] = test system: CAKI-1 renal
[18] = test system: A498 renal
[19] = test system: CCRF-CEM leukemia
[20] = test system: MOLT-4 leukemia

Measured: growth

COc1cc2cc(NCc3ccncc3)nc(C)c2cc1OC
inactive: [1] 82.9% | [2] 91.6% | [3] 97% | [4] 93.8% | [5] 78.5% | [6] 77.8% | [7] 95.2% | [8] 97.8% | [9] 88% | [10] 99.2% | [11] 100% | [12] 96.3% | [13] 97.1% | [14] 89.8% | [15] 83.5% | [16] 101% | [17] 82.3% | [18] 72.4% | [19] 112% | [20] 109%

CCOC(=O)c1c(-c2ccc(OC)cc2)c(C#N)c2c(C#N)c(N)nn2c1N
inactive: [1] 22.6% | [3] 43.4% | [4] 31.2% | [5] 15.8% | [6] 40% | [7] 19.3% | [8] 13.1% | [9] 28.3% | [10] 44.8% | [12] 41.1% | [13] 40.8% | [14] 47.6% | [15] 57.7% | [16] 53.3% | [17] 39.8% | [20] 10%
active: [2] 6.58% | [11] 3.6% | [18] -7.96% | [19] 5.96%

O=C(/C=C/c1ccc(F)cc1)Nc1ncc(Cc2ccc(F)cc2)s1
active: [7] 2.79% | [9] 9.96%
inactive: [1] 26.1% | [2] 13.7% | [3] 23.2% | [4] 58.1% | [5] 33.6% | [6] 31.9% | [8] 14.1% | [10] 67% | [11] 32.3% | [12] 32.1% | [13] 50.6% | [14] 39% | [15] 47.2% | [16] 32.5% | [17] 27.5% | [18] 21.8% | [19] 34% | [20] 30.9%

O=C(O)C1C2CCC1C(O)C2 (stereo not given)
inactive: [1] 106% and 103% | [2] 102% | [3] 101% and 92.9% | [4] 102% and 108% | [5] 94.6% and 99.6% | [6] 110% and 95.9% | [7] 101% and 110% | [8] 110% and 108% | [9] 95.4% and 95.5% | [10] 104% and 110% | [11] 97.7% and 95.5% | [12] 110% | [13] 104% and 102% | [14] 81.6% and 82% | [15] 93.1% and 98.2% | [16] 106% and 104% | [17] 100% and 98.3% | [18] 116% and 113% | [19] 101% and 93.9% | [20] 93.6% and 93.5%

CC/C(=C(/c1ccc(Cl)cc1)c1ccc(OCCN2CCOCC2)cc1)c1ccccc1
inactive: [1] 94.1% | [2] 75.6% | [3] 105% | [4] 98.6% | [5] 93.6% | [6] 73.1% | [7] 108% | [8] 88.2% | [9] 108% | [10] 98.8% | [11] 93.7% | [12] 85.1% | [13] 95.8% | [14] 86.4% | [15] 108% | [16] 98.3% | [17] 69.4% | [18] 99.7% | [19] 83.9% | [20] 86%

O=C(Cc1ccc(F)cc1)c1ccccc1
inactive: [1] 108% | [2] 109% | [3] 100% | [4] 109% | [5] 106% | [6] 91.4% | [7] 110% | [8] 106% | [9] 102% | [10] 114% | [11] 114% | [12] 113% | [13] 99.4% | [14] 95.6% | [15] 104% | [16] 110% | [17] 106% | [18] 99.8% | [19] 88% | [20] 93.1%

CC(=O)c1c(C)nc(SCC(=O)Nc2ccc(Cl)cc2)n1-c1ccc(Cl)cc1
inactive: [1] 84.6% | [2] 83% | [3] 73.1% | [4] 93.7% | [5] 89.8% | [6] 71.8% | [7] 81.9% | [8] 69.7% | [9] 93.1% | [10] 104% | [11] 94% | [12] 95.5% | [13] 87% | [14] 80.9% | [15] 99.5% | [16] 93.7% | [17] 81.7% | [18] 83.2% | [19] 87.5% | [20] 64.1%

COC1=CC(c2ccc[nH]2)=N/C1=C\c1[nH]c(C)c(C(=O)Oc2ccccc2)c1C
active: [1] -35.1% | [2] -15.7% | [3] -16.6% | [5] -16.5% | [7] -99.9% | [8] -62.8% | [9] -86.1% | [10] -77.9% | [11] -68.6% | [12] -19.9% | [13] 0.383% | [14] -87.2% | [15] -6.73% | [16] -90.3% | [17] -23.8% | [18] -46.7% | [20] 3.87%
inactive: [4] 20.9% | [6] 17.6% | [19] 18.6%

CCOc1ccc(N2C(N)=NC(N)=NC2(C)C)cc1
-5.18% (active) and 72.7% (inactive): [18]
-3.85% (active) and 82.7% (inactive): [3]
4.48% (active) and 102% (inactive): [7]
-0.847% (active) and 107% (inactive): [11]
2.75% (active) and 87.4% (inactive): [2]
9.4% (active) and 79.8% (inactive): [19]
inactive: [1] 99.9% | [4] 40.3% and 98.2% | [5] 20% and 68.6% | [6] 16% and 39.3% | [8] 41.4% and 95.4% | [9] 36.7% and 90.1% | [10] 31.2% and 113% | [12] 93.9% | [13] 32.2% and 96.9% | [14] 42% and 96.6% | [15] 40.9% | [16] 44.6% and 102% | [17] 13.3% and 98.4% | [20] 39.2% and 81.5%

Cc1nn(-c2nc(-c3cc4ccccc4oc3=O)cs2)c(C)c1N=Nc1ccccc1
inactive: [1] 106% | [2] 103% | [3] 89.4% | [4] 101% | [5] 88.8% | [6] 106% | [7] 101% | [8] 86.6% | [9] 96.7% | [10] 108% | [11] 113% | [12] 99.8% | [13] 103% | [14] 79.3% | [15] 112% | [16] 108% | [17] 89.2% | [18] 100% | [19] 105% | [20] 100%

Cc1ccc(-c2nc3nc(-c4ccc(F)cc4)nc(N4CCCNCC4)c3o2)cc1
inactive: [18] 77.5%
active: [1] -84.5% | [2] -81.6% | [3] -96% | [4] -94.4% | [5] -93.2% | [6] -85.2% | [7] -87.4% | [8] -82.3% | [9] -88.6% | [10] -93.8% | [11] -61.2% | [12] -75.6% | [13] -91.2% | [14] -88.5% | [15] -93.8% | [16] -99.3% | [17] -95.4% | [19] -77.7% | [20] -61.1%

Cc1ccc(C(=O)Nc2nc3c(s2)CN(Cc2ccccc2)CC3)cn1
inactive: [1] 49.5% | [2] 59.1% | [3] 66.9% | [4] 92.3% | [5] 92.9% | [6] 74.1% | [7] 79.3% | [8] 74.5% | [9] 87% | [10] 94.3% | [11] 93% | [12] 90.4% | [13] 89.7% | [14] 80.5% | [15] 89.4% | [16] 100% | [17] 65.2% | [18] 89.9% | [19] 85.5% | [20] 95.6%

CCCCC1=C(Br)C(=O)c2nc(C)ccc2C1=O
inactive: [1] 95.5% | [2] 107% | [3] 84.4% | [4] 92.5% | [5] 89.6% | [6] 80.3% | [7] 92.6% | [8] 84.9% | [9] 89.1% | [10] 105% | [11] 109% | [12] 92.7% | [13] 91.6% | [14] 70.8% | [15] 115% | [16] 57.1% | [17] 85.9% | [18] 93.8% | [19] 30.9% | [20] 21.3%
